Source: PubChem BioAssay AID764 (NMMLSC, 2007)
Out of some 190,000 compounds screened, about 220 (0.12%) were called active. Roughly 2% stayed inconclusive and do not appear here. Only a selection was taken, and actives are over-represented in it overall. Unmarked numbers belong to inactive results.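 The calls were made as follows: active = GTP binding at least 20 percentage points away from the 100% baseline, in either direction, so actives lie on both sides; inconclusive = Compound likely fluorescent itself, or too few beads counted; inactive = the rest.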

Each molecule was assayed against Ras-related C3 botulinum toxin substrate 1 (Homo sapiens) (UniProt P63000) (assay: GTP binding modulators of activated mutant Rac1, primary screen, biochemical, bead-based flow cytometry, multiplex, fluorescent GTP (AID 764)). Conditions: GST-Rac1 activated beads, at 10 µM, actives lie on both sides, 100% means binding = to untreated wells.
CCOc1cc(NC(=S)NCCCN(C)C)c(OCC)cc1NC(=O)C1CC1 showed a percent activity (GTP binding) of 95%.
Molecule COc1cccc(/C=C2\SC(=N)N(c3ccc(F)cc3)C2=O)c1 has a percent activity (GTP binding) of 93%.
CC1Cc2ccccc2N1S(=O)(=O)c1c(N)n(C)c(=O)n(C)c1=O (stereo not drawn) showed a percent activity (GTP binding) of 102%.
Molecule CCOc1ccc(CCN2C(=O)c3cccnc3C2=O)cc1OCC has a percent activity (GTP binding) of 97%.
COc1cc(/C=C/C2=CC(C)(C)NC(=S)N2)cc(OC)c1OC gave a percent activity (GTP binding) of 94%.
Molecule CCOC(=O)C1=C(CC)OC(N)=C(C#N)C1c1ccc(F)cc1F (stereo not drawn) has a percent activity (GTP binding) of 93%.
Cc1cccc(N(C(=O)Cc2cccs2)C(C(=O)NCc2ccco2)c2ccncc2)c1 (stereo not drawn) showed a percent activity (GTP binding) of 101%.
With CNC(=O)COc1ccc(S(=O)(=O)Nc2ccccc2)cc1 the percent activity (GTP binding) was 98%.
Work on CCn1c(CNC(=O)c2ccco2)nnc1SCC(=O)Nc1cccc(F)c1 yielded a percent activity (GTP binding) of 98%.
COc1ccc(OC)c(S(=O)(=O)Nc2cccc(-c3ccc4nncn4n3)c2)c1 showed a percent activity (GTP binding) of 95%.
In the case of CCOC(=O)C(C)n1nc(-c2ccccc2)c2ccccc2c1=O (stereo not drawn), the percent activity (GTP binding) is reported as 96%.
Work on Cc1[nH]c2ccccc2c1/C=C(/C#N)C(=O)NC(C)C yielded a percent activity (GTP binding) of 95%.
Molecule COc1ccccc1NC(=O)c1c(Br)cnn1C has a percent activity (GTP binding) of 95%.
CCOC(=O)CNC(=O)/C(=C\c1ccc(F)cc1)NC(=O)c1ccccc1 was tested, and the percent activity (GTP binding) was 95%.
With Cc1ccc(O)c(NC(=S)NC(=O)COc2ccc(Br)cc2)c1 the percent activity (GTP binding) was 92%.
Molecule C=CCn1c(CNC(=O)c2ccco2)nnc1SCC(=O)c1ccc(OC)cc1 has a percent activity (GTP binding) of 97%.
CCc1ccc(-n2c(SCc3cc(=O)n4cc(Br)ccc4n3)nc3[nH]ncc3c2=O)cc1 was tested, and the percent activity (GTP binding) was 94%.
Molecule O=C(/C=C\c1cn(-c2ccccc2)nc1-c1cccs1)N1CCOCC1 has a percent activity (GTP binding) of 103%.
Work on CCC(C)(C)NC(=O)C(c1ccccn1)N(C(=O)c1csnn1)c1ccccc1 (stereo not drawn) yielded a percent activity (GTP binding) of 96%.
CCN(C(=O)Cc1nc(N)n[nH]1)C1(C(=O)Nc2ccccc2)CCCCC1 gave a percent activity (GTP binding) of 97%.
Cc1cccc2c1N(CCOc1ccccc1)C(=O)C2=O gave a percent activity (GTP binding) of 98%.
Work on C/C(CC(=O)Nc1ccc(C)cc1C)=N\NC(=O)C(C)C yielded a percent activity (GTP binding) of 98%.
Molecule CCCCN(C(=O)c1ccc(OC(F)(F)F)cc1)c1c(N)n(CCC)c(=O)[nH]c1=O has a percent activity (GTP binding) of 96%.
COc1ccc(NC(=O)/C(C#N)=C\c2cc(OC)c(OCc3ccc(C(=O)O)cc3)cc2Br)cc1 showed a percent activity (GTP binding) of 89%.
Work on O=C(CN1CCN(C/C=C/c2ccccc2)CC1)Nc1ccc(F)cc1F yielded a percent activity (GTP binding) of 93%.
With COc1cccc(CC(=O)N2CCCC(CCC(=O)N3CCN(c4ccccn4)CC3)C2)c1 (stereo not drawn) the percent activity (GTP binding) was 96%.
In the case of Cc1cc(N2CCOCC2)nc2ccc(NC(=S)N3CCN(Cc4ccccc4)CC3)cc12, the percent activity (GTP binding) is reported as 96%.
CC(=O)Nc1ccc(Sc2ccccc2C(=O)N2CCCC2)cn1 gave a percent activity (GTP binding) of 98%.
In the case of CN(C)S(=O)(=O)Oc1ccccc1C(=O)Nc1ccccc1Cl, the percent activity (GTP binding) is reported as 99%.
CCc1cccc(OC2OC(CO)C(O)C(O)C2NC(C)=O)c1 (stereo not drawn) was tested, and the percent activity (GTP binding) was 97%.
Molecule CC(C)(C)CN1CCNC(=O)C1CC(=O)NC1Cc2ccccc2C1 (stereo not drawn) has a percent activity (GTP binding) of 91%.
Work on Cc1ccc(CN2CCN(Cc3cccc(C)n3)CC2CCO)cc1 (stereo not drawn) yielded a percent activity (GTP binding) of 94%.
CCn1c(SCC(=O)Nc2nccs2)nnc1-c1ccco1 gave a percent activity (GTP binding) of 95%.
CS(=O)(=O)Nc1cccc(-c2cn3ccccc3n2)c1 gave a percent activity (GTP binding) of 96%.
Molecule Cc1nnc(CN(C)Cc2cn[nH]c2-c2ccc(-c3ccccc3)cc2)o1 has a percent activity (GTP binding) of 97%.
Work on COc1ccc(S(=O)(=O)N2CCN(C(=O)c3cc(C)oc3C)CC2)cc1 yielded a percent activity (GTP binding) of 97%.
Work on O=C(CC1CCCCC1)NCc1ccco1 yielded a percent activity (GTP binding) of 92%.
In the case of CCCCc1ccc(NC(=S)NCCCN2CCOCC2)cc1, the percent activity (GTP binding) is reported as 94%.
In the case of OCCC1CN(Cc2cccc(OC3CCCC3)c2)CCN1Cc1ccsc1 (stereo not drawn), the percent activity (GTP binding) is reported as 95%.
For CCOC(=O)C1CCN(C(=O)C2(NC(=O)Nc3cccc(F)c3)CCCCC2)CC1, the percent activity (GTP binding) was 97%.
For COC(=O)C(NS(=O)(=O)c1ccc(F)cc1)c1ccccc1 (stereo not drawn), the percent activity (GTP binding) was 96%.
O=C(COC(=O)c1ccc(F)cc1)Nc1nc2ccc([N+](=O)[O-])cc2s1 was tested, and the percent activity (GTP binding) was 93%.
With CCOC(=O)C1CCN(S(=O)(=O)c2cc(F)ccc2OC)CC1 the percent activity (GTP binding) was 96%.
COC(=O)C1=C(C)N(C)C(=O)NC1c1ccc([N+](=O)[O-])o1 (stereo not drawn) was tested, and the percent activity (GTP binding) was 93%.
CC(C)N(C(=O)CSc1nc(COc2ccccc2)nc2ccccc12)C(C)C gave a percent activity (GTP binding) of 93%.
In the case of CCN(CCn1cccn1)C(=O)CC1C(=O)NCCN1Cc1cccc(OC)c1OC (stereo not drawn), the percent activity (GTP binding) is reported as 93%.
Work on Cc1ccnc(NC(=O)CCC(=O)N(CC(=O)NCCc2ccccc2)Cc2cccs2)c1 yielded a percent activity (GTP binding) of 97%.
With CSc1ncnc2sc(C)c(C)c12 the percent activity (GTP binding) was 93%.
With Cc1cc(C(=O)NNC(=O)c2cccc(S(=O)(=O)N3CCOCC3)c2)c2ccccc2n1 the percent activity (GTP binding) was 93%.
With O=C(O)/C=C/c1cn(-c2ccccc2)nc1-c1cccs1 the percent activity (GTP binding) was 89%.
For Cc1nc2cc(NCc3cccs3)ccc2n1C, the percent activity (GTP binding) was 97%.
In the case of Cc1c(Cl)c([N+](=O)[O-])nn1CC(=O)NCC1CCCO1 (stereo not drawn), the percent activity (GTP binding) is reported as 96%.
Molecule CC(C)(C)C(=O)CSc1nc2ccccc2o1 has a percent activity (GTP binding) of 96%.
